Data: ChEMBL document CHEMBL2218924, “A broad activity screen in support of a chemogenomic map for kinase signalling research and drug discovery” (Biochem J, 2013)

What follows are molecules tested against PAS domain-containing serine/threonine-protein kinase (Homo sapiens) (UniProt Q96RG2). Settings: at 1 µM.
PAS domain-containing serine/threonine-protein kinase (Homo sapiens), sequence (Q96RG2 whole entry, the tested form may be a part): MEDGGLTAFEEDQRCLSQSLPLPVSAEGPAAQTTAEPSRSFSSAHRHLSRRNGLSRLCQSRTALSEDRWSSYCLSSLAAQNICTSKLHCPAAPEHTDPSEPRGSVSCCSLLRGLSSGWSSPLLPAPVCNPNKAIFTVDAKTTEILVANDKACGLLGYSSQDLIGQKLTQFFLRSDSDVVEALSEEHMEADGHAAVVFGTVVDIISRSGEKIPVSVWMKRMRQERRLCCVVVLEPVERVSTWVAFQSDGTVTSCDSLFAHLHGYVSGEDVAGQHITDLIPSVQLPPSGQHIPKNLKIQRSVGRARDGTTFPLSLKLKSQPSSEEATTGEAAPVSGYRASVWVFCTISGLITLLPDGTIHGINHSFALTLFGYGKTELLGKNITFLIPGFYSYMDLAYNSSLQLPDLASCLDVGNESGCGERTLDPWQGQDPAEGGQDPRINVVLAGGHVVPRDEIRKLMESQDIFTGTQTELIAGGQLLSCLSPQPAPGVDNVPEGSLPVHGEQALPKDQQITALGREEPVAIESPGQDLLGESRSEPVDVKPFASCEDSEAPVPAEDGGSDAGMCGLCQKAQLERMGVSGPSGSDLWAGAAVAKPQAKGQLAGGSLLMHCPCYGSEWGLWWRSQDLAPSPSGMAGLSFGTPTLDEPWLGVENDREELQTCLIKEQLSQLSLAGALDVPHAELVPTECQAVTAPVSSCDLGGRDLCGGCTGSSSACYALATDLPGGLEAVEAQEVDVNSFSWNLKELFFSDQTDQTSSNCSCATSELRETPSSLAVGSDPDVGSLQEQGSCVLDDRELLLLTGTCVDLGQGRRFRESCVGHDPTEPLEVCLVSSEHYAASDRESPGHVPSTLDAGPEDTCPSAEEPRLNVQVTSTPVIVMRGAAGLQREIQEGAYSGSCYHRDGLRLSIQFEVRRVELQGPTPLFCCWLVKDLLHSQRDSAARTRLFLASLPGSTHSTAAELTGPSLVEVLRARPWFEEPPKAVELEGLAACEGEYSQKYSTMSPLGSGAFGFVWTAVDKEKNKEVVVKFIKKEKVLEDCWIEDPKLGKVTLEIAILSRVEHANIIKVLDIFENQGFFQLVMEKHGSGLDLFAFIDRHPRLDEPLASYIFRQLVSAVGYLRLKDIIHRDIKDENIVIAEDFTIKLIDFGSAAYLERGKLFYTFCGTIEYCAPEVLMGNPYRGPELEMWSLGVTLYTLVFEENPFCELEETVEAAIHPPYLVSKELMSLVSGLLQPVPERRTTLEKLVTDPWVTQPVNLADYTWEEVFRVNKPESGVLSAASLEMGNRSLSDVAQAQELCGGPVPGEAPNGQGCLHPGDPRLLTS

Compound	residual activity [%]
COc1ccc(OC)c2c(=S)c3ccccc3[nH]c12	108
CC(C)n1cnc2c(NCc3ccccc3)nc(NCCCO)nc21	131
CCOC(=O)c1c(C)[nH]c(/C=C2\C(=O)Nc3ccccc32)c1C	93
CCOc1cc2ncnc(Nc3cccc(Br)c3)c2cc1OCC	79
Nc1cccc(-c2cc3c(Oc4cccc(O)c4)ncnc3[nH]2)c1	123
CSc1nc(-c2ccc(F)cc2)c(-c2ccnc(NC(C)c3ccccc3)c2)[nH]1 (centres undefined)	95
COc1ccc(C(=O)Nc2sc3c(c2C(N)=O)CCCC3)cc1OC	95
COc1ccc(CNC(=O)Nc2ncc([N+](=O)[O-])s2)cc1	133
CC[n+]1c(/C=C/N(C)c2ccccc2)n(-c2ccccc2)c2ccc(-c3nc4ccccc4s3)cc21	80
O=C1Nc2cc(Br)ccc2/C1=C1/Nc2ccccc2/C1=N\O	94
O=C1NC(=O)c2cc(Nc3ccc(F)cc3)c(Nc3ccc(F)cc3)cc21	105
O=C1NC(=O)C(c2c[nH]c3ccccc23)=C1c1c[nH]c2ccccc12	81
Cn1sc(=O)n(Cc2ccccc2)c1=O	100
COc1cc2ncnc(Nc3ccc(Oc4ccccc4)cc3)c2cc1OC	98
Cn1cnc2cc3c(Nc4cccc(Br)c4)ncnc3cc21	82
O=S(=O)(c1cccc2cnccc12)N1CCCNCC1	83
COc1cc2nccc(Oc3ccc(NC(=O)Nc4cc(C)on4)c(Cl)c3)c2cc1OC	100
CC#CC(=O)Nc1cc2c(Nc3ccc(F)c(Cl)c3)ncnc2cn1	101
O=c1cc(-c2cccc3c2Sc2ccccc2S3)oc(N2CCOCC2)c1	109
Nc1ncnc2[nH]nc(Nc3ccc(F)cc3)c12	92

Compound	residual activity [%]
COc1ccc(-c2cnc3c(-c4ccsc4)cnn3c2)cc1	138
COc1ccc(Cl)cc1NC(=O)Nc1cc(C)nc2ccccc12	98
Nc1n[nH]c2nnc(-c3c(-c4ccccc4)nn4ccccc34)cc12	104
Oc1ccc(Nc2nc(-c3ccc(Cl)cc3)cs2)cc1	147
O=C1c2ccccc2-[n+]2ccc3c([nH]c4ccccc43)c21	147
CN([C@@H](Cc1ccc(OS(=O)(=O)c2cccc3cnccc23)cc1)C(=O)N1CCN(c2ccccc2)CC1)S(=O)(=O)c1cccc2cnccc12	79
Cn1cc(/C=C2\C(=O)Nc3ccc(S(N)(=O)=O)cc32)c2ccccc21	97
Oc1c2ccccc2c2c3c(cccc13)N=N2	125
O=C1NC(=O)/C(=C\c2ccc3nccnc3c2)S1	87
O=c1c2ccccc2[nH]c(=S)n1CCN1CCC(=C(c2ccc(F)cc2)c2ccc(F)cc2)CC1	85
CC(C)n1cnc2/c(=N/c3cccc(Cl)c3)nc(NCCO)[nH]c21	113
O=C(CCCc1ccc(-c2ccccc2F)cc1)Nc1ccc(O)cc1	102
O=c1c(-c2ccc(F)cc2)c(-c2ccncc2)[nH]n1-c1ccc(Cl)cc1	135
c1ccc2c(-c3ccncc3)c[nH]c2c1	99
c1ccc(-c2cnc(Nc3ccc(OCCN4CCCC4)cc3)s2)cc1	81
O=C1Nc2ccccc2/C1=C\c1c(Cl)[nH]c2ccccc12	99
Nc1nccc(-c2c(-c3ccc(F)cc3)ncn2C2CCNCC2)n1	129
O=C(Nc1cccc(Nc2cc(Nc3cccc(C(F)(F)F)c3)ncn2)c1)C1CC1	92
c1ccc(-c2n[nH]c3c2oc2ccccc23)cc1	130
